{"source": "paper PMC4552634", "about": "“A New Set of Chemical Starting Points with Plasmodium falciparum Transmission-Blocking Potential for Antimalarial Drug Discovery” (PLoS ONE, 2015)", "note": "Screen size: about 13,000 compounds; about 3,200 (25%) showed an effect of 50% or more. The list shows a part of the results.", "data": [{"test_system": "P. falciparum stage V gametocytes", "set-up": "BacTiter-Glo ATP luminescence viability of purified stage V gametocytes in 384-well plates, per cent inhibition versus DMSO", "conditions": "48 h, 5 µM; inhibitor", "units": {"% Inhibition": "%"}, "values": [{"smiles": "COc1ccc(C(=O)Nc2ccc(-c3ccc([N+](=O)[O-])cc3)cc2)cc1CCCN(C)C", "note": "[TCMDC-132090]", "% Inhibition": 0.6115}, {"smiles": "c1cc2nc(CCCc3nc4ccc(C5=N[C@H]6CCCC[C@H]6N5)cc4[nH]3)[nH]c2cc1C1=N[C@@H]2CCCC[C@@H]2N1", "note": "[TCMDC-137234]", "% Inhibition": -8.612}, {"smiles": "O=C(Nc1cccnc1)c1cc(C(=O)Nc2cccnc2)cc([N+](=O)[O-])c1", "note": "[TCMDC-125067]", "% Inhibition": -34.07}, {"smiles": "CC(C)CN1CCCN(Cc2cccc(NC(=O)c3ccc(-c4ccccc4)cc3)c2)CC1", "note": "[TCMDC-141841]", "% Inhibition": -91.11}, {"smiles": "CN1CCCC1CNS(=O)(=O)c1ccc(C(=O)NCC2CC2)cc1", "note": "(stereo not shown) [TCMDC-133683]", "% Inhibition": 0.07982}, {"smiles": "CCOc1ccc(Br)cc1/C=C/C(=O)Nc1ccc2c(c1)CCCN(C)C2", "note": "[TCMDC-134049]", "% Inhibition": 5.79}, {"smiles": "COc1ccccc1CNC(=O)C(=O)Nc1c(-c2ccccc2)[nH]c2ccccc12", "note": "[TCMDC-124999]", "% Inhibition": -88.11}, {"smiles": "COc1cc(Cc2cnc(N)nc2N)cc(OCCn2ccccc2=O)c1OC", "note": "[TCMDC-137347]", "% Inhibition": -6.593}, {"smiles": "CN1CCCC(CN2CCN(Cc3cccc(-c4ccc(-c5nc6ccc(F)cc6[nH]5)cc4)c3)CC2)C1", "note": "(stereo not shown) [TCMDC-133891]", "% Inhibition": 104.2}, {"smiles": "COc1cccc(CN2CCCN(Cc3cccc(NC(=O)c4cc5ccccc5s4)c3)CC2)c1", "note": "[TCMDC-141874]", "% Inhibition": -57.17}, {"smiles": "COc1c(C2=CCN(CCCCNC(=O)c3ccc(-c4ccc(C#N)cc4)cc3)CC2)ccc2c1CCCC2", "note": "[TCMDC-138753]", "% Inhibition": -8.55}, {"smiles": "CCCN(c1ccc(O)c(CN2CCCCC2)c1)c1ccc([N+](=O)[O-])cn1", "note": "[TCMDC-137486]", "% Inhibition": 15.96}, {"smiles": "O=C(NC1CC1)c1ccc(N2CCC(Cc3ccccc3)CC2)nc1", "note": "[TCMDC-134591]", "% Inhibition": 24.62}, {"smiles": "CC(C)COc1ccc(Cl)cc1Cc1ccc(-c2nc3c(cnc4ccccc43)[nH]2)o1", "note": "[TCMDC-136650]", "% Inhibition": 61.46}, {"smiles": "CC[C@H]1CN2CC[C@@H]1C[C@H]2[C@H](O)c1cc(N2CCCC(C)(C)C2)nc2ccc(OC)cc12", "note": "[TCMDC-141423]", "% Inhibition": 67.35}, {"smiles": "CC(C)c1ccc(CN2CCCCC(NC(=O)c3cc(-c4cccc(F)c4)cs3)C2)cc1", "note": "(stereo not shown) [TCMDC-134463]", "% Inhibition": -60.78}, {"smiles": "CCn1c(-c2nc(-c3ccc4c(c3)OCO4)cnc2N)nc2cnccc21", "note": "[TCMDC-135178]", "% Inhibition": 6.285}, {"smiles": "COc1ccc(Cn2c(=O)[nH]c3cc(C(=O)NC4CCN(Cc5ccccc5)CC4)ccc3c2=O)cc1", "note": "[TCMDC-123588]", "% Inhibition": -15.29}, {"smiles": "O=C(N/C(=C/c1cccc([N+](=O)[O-])c1)c1nc2ccccc2[nH]1)c1cccc(Br)c1", "note": "[TCMDC-123667]", "% Inhibition": 25.9}]}]}
